Assay results published in the supplement of paper PMC10849652.
The full data set covers some 7,900 targets. This sample favours those with a hit. About 0.6% of all pairs of compound and target were hits. A number with no mark means an inactive call.

Experiments:
Test in all cases: log2 fold change, soluble protein after heating vs DMSO (PISA); higher = thermal stabilisation; K562 cells, 10 uM, 30 min; active = over 0.2 and 3.5 SD of the protein, either way, in both replicates (recomputed)
saracatinib = compound: CN1CCN(CCOc2cc(OC3CCOCC3)c3c(Nc4c(Cl)ccc5c4OCO5)ncnc3c2)CC1 [saracatinib]
In short: (§1)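 Aliquots of K562 cells (2×10^6 cells/mL) treated with 10 μM compound for 30 min were heated for 3 min over 48°C-58°C. After pooling and extraction in PBS with 0.5% NP-40 at 4°C, soluble protein from a 21,000xg, 90 min spin was quantified by TMTpro 16plex LC-MS/MS with channel sums equalised. Thermal stability is expressed against control samples, from duplicates, as a log2 fold change.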

sotrastaurin = compound: CN1CCN(c2nc(C3=C(c4c[nH]c5ccccc45)C(=O)NC3=O)c3ccccc3n2)CC1 [sotrastaurin]
In short: as §1

alvocidib = compound: CN1CC[C@H](c2c(O)cc(O)c3c(=O)cc(-c4ccccc4Cl)oc23)[C@H](O)C1 [alvocidib]
In short: as §1

Tubastatin A = compound: CN1CCc2c(c3ccccc3n2Cc2ccc(C(=O)NO)cc2)C1 [Tubastatin A]
In short: as §1

[1] = compound: CNC(=O)C1=CC=CC=C1NC2=NC(=NC=C2Cl)NC3=C(C=C(C=C3)N4CCOCC4)OC
In short: as §1

defactinib = compound: CNC(=O)c1ccc(Nc2ncc(C(F)(F)F)c(NCc3nccnc3N(C)S(C)(=O)=O)n2)cc1 [defactinib]
In short: as §1

rucaparib = compound: CNCc1ccc(-c2[nH]c3cc(F)cc4c3c2CCNC4=O)cc1 [rucaparib]
In short: as §1

[2] = compound: CNc1nc(-c2ccc3c(N)n[nH]c3c2)cc(N2C[C@@H](C(=O)NC3CCCCC3)CC[C@H]2C)n1
In short: as §1

encorafenib = compound: COC(=O)N[C@@H](C)CNc1nccc(-c2cn(C(C)C)nc2-c2cc(Cl)cc(NS(C)(=O)=O)c2F)n1 [encorafenib]
In short: as §1

[3] = compound: COC(=O)[C@H](CCSC)NC(=O)C1=C(C=C(C=C1)NC[C@H](CS)N)C2=CC=CC=C2
In short: as §1

[4] = compound: COC1=CC=C(C=C1)CN2C=CC3=C2C=C(C=C3)C(=O)NO
In short: as §1

filanesib = compound: CON(C)C(=O)N1N=C(c2cc(F)ccc2F)S[C@@]1(CCCN)c1ccccc1 [filanesib]
In short: as §1

zotarolimus = compound: CO[C@H]1C[C@@H]2CC[C@@H](C)[C@@](O)(O2)C(=O)C(=O)N2CCCC[C@H]2C(=O)O[C@H]([C@H](C)C[C@@H]2CC[C@H](n3cnnn3)[C@H](OC)C2)CC(=O)[C@H](C)/C=C(\C)[C@@H](O)[C@@H](OC)C(=O)[C@H](C)C[C@H](C)/C=C/C=C/C=C/1C [zotarolimus]
In short: as §1

idasanutlin = compound: COc1cc(C(=O)O)ccc1NC(=O)[C@@H]1N[C@@H](CC(C)(C)C)[C@](C#N)(c2ccc(Cl)cc2F)[C@H]1c1cccc(Cl)c1F [idasanutlin]
In short: as §1

alisertib = compound: COc1cc(Nc2ncc3c(n2)-c2ccc(Cl)cc2C(c2c(F)cccc2OC)=NC3)ccc1C(=O)O [alisertib]
In short: as §1

[5] = compound: COc1cc2nc(-c3cc(F)ccc3O)nc(N[C@@H]3CNC[C@H]3C(C)(C)O)c2cc1OC
In short: as §1

gefitinib = compound: COc1cc2ncnc(Nc3ccc(F)c(Cl)c3)c2cc1OCCCN1CCOCC1 [gefitinib]
In short: as §1

[6] = compound: COc1cccc2cc(-c3nc([C@H]4CC[C@H](C(=O)O)CC4)n4ncnc(N)c34)[nH]c12
In short: as §1

lapatinib = compound: CS(=O)(=O)CCNCc1ccc(-c2ccc3ncnc(Nc4ccc(OCc5cccc(F)c5)c(Cl)c4)c3c2)o1 [lapatinib]
In short: as §1

pictilisib = compound: CS(=O)(=O)N1CCN(Cc2cc3nc(-c4cccc5[nH]ncc45)nc(N4CCOCC4)c3s2)CC1 [pictilisib]
In short: as §1

Sequence of UniProt Q92968 (Q92968 whole entry, looked up): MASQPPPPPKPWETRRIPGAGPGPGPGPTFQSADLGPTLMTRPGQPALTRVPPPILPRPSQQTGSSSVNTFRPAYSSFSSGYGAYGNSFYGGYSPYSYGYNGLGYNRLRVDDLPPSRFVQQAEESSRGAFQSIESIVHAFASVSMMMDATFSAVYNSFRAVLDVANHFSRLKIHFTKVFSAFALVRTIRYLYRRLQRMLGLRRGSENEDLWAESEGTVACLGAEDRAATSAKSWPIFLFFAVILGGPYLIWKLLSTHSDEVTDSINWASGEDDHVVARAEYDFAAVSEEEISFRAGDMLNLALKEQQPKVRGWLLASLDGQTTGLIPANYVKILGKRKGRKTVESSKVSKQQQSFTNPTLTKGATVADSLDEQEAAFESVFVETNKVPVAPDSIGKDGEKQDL
Sequence of UniProt P49642 (P49642 whole entry, looked up): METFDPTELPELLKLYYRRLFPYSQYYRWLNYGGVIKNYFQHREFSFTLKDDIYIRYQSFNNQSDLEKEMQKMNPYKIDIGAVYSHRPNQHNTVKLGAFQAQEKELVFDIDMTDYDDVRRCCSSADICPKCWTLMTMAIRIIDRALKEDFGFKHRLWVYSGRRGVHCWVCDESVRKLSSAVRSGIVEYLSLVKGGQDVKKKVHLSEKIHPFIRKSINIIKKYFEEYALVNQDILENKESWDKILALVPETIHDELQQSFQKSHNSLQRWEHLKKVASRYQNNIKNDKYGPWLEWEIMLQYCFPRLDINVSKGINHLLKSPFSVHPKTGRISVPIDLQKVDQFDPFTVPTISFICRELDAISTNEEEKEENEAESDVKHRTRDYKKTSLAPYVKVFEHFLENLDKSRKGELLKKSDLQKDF
Sequence of UniProt O95613 (O95613 whole entry, looked up): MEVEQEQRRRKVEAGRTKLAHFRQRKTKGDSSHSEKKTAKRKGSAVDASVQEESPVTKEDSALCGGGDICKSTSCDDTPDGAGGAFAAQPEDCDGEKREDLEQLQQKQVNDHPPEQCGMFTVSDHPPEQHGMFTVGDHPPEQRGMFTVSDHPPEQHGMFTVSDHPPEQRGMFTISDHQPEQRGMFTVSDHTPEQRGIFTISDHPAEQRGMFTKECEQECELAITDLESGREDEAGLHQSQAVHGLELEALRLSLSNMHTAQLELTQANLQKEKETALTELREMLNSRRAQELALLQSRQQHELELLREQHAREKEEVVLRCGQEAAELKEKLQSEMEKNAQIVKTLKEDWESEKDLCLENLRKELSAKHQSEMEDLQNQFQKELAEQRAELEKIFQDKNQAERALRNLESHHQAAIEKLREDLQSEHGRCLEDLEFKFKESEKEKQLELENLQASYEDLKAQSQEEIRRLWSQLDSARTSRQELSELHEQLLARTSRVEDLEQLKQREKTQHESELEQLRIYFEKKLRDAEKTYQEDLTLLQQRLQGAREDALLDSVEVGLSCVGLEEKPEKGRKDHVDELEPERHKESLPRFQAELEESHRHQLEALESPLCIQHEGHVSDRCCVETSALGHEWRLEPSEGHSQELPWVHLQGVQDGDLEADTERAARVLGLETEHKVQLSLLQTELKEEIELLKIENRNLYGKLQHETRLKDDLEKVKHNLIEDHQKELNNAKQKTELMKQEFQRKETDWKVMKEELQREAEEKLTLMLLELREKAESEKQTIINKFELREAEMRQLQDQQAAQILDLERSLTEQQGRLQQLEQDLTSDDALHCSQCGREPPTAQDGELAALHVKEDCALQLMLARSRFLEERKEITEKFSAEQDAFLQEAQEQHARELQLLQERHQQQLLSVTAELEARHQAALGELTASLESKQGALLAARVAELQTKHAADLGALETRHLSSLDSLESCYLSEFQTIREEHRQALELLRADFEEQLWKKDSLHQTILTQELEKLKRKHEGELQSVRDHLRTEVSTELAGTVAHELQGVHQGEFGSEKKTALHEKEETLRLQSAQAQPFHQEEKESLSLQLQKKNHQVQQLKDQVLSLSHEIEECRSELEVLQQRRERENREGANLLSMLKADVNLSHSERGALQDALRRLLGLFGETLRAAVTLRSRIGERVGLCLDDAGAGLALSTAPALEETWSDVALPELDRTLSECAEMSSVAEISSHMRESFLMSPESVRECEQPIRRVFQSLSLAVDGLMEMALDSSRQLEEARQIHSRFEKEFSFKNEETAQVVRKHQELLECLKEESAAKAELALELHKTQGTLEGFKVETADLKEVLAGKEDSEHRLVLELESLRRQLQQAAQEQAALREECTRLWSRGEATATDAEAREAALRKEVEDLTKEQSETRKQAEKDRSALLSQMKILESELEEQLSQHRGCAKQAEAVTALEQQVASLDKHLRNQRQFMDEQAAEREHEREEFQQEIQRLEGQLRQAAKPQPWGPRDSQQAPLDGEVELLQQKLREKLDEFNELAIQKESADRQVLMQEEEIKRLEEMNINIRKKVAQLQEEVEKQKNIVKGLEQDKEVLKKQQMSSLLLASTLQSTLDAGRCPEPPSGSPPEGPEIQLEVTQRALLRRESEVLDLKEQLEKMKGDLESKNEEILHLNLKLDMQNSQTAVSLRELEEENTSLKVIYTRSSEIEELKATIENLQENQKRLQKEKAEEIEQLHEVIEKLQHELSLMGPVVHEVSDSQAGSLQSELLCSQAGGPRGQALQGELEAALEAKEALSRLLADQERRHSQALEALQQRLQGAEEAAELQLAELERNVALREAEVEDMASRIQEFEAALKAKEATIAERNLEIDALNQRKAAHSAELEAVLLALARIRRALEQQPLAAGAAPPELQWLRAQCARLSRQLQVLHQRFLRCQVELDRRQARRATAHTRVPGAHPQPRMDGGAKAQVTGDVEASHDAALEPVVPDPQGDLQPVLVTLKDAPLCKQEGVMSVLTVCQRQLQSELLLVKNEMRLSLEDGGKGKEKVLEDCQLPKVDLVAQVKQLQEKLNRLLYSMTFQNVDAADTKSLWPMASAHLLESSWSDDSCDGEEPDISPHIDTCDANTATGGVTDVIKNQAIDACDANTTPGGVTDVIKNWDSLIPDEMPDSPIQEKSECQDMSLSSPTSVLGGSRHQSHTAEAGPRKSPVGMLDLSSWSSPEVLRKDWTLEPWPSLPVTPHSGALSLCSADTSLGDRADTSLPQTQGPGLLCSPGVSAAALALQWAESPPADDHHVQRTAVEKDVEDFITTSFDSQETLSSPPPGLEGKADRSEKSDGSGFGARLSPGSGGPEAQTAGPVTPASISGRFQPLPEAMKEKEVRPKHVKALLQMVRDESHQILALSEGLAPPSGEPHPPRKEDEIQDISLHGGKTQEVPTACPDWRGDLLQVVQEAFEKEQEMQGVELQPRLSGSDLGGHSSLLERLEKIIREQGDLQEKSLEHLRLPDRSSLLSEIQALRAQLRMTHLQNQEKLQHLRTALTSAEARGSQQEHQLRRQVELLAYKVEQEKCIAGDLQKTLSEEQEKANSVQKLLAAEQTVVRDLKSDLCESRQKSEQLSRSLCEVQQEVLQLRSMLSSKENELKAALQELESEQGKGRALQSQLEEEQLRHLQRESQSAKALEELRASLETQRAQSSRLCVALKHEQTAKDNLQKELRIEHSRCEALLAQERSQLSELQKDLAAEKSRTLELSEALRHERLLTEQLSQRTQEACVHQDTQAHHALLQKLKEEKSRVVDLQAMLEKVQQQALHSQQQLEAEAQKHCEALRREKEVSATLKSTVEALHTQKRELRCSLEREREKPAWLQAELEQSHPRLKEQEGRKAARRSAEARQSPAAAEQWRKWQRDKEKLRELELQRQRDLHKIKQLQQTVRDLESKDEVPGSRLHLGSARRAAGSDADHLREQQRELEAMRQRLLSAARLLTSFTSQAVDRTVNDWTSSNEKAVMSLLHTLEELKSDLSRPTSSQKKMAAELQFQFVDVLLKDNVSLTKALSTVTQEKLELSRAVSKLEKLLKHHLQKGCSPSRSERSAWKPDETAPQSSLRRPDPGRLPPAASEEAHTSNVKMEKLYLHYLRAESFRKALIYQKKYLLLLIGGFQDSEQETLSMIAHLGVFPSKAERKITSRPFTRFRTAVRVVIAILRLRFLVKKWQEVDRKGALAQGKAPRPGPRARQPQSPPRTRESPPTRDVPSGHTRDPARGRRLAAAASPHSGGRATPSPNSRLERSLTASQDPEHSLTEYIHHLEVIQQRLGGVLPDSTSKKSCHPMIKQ
Sequence of UniProt Q9P2B2 (Q9P2B2 whole entry, looked up): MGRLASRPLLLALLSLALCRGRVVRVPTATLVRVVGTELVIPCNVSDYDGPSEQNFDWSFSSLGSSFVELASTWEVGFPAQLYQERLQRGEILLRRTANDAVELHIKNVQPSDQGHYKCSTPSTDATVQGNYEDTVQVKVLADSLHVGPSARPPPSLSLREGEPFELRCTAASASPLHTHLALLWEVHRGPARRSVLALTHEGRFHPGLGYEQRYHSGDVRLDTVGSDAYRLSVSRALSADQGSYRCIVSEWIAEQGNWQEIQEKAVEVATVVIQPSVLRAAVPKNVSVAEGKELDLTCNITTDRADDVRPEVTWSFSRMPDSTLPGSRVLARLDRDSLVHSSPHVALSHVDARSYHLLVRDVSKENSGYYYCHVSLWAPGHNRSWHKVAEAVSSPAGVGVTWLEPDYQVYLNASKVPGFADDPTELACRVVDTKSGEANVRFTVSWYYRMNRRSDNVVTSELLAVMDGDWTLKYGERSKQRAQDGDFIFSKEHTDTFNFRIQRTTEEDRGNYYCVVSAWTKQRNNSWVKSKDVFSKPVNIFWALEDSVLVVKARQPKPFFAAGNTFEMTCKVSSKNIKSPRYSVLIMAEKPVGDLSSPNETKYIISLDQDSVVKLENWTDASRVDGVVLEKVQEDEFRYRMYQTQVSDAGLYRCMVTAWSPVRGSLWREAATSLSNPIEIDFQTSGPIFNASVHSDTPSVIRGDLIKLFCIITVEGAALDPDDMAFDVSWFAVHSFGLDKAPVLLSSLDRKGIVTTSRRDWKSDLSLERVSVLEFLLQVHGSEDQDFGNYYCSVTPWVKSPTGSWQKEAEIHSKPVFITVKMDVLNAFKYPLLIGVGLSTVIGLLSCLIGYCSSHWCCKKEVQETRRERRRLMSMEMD

Target	log2 fold change (saracatinib)	log2 fold change (sotrastaurin)	log2 fold change (alvocidib)	log2 fold change (Tubastatin A)	log2 fold change [1]	log2 fold change (defactinib)	log2 fold change (rucaparib)	log2 fold change [2]	log2 fold change (encorafenib)	log2 fold change [3]	log2 fold change [4]	log2 fold change (filanesib)	log2 fold change (zotarolimus)	log2 fold change (idasanutlin)	log2 fold change (alisertib)	log2 fold change [5]	log2 fold change (gefitinib)	log2 fold change [6]	log2 fold change (lapatinib)	log2 fold change (pictilisib)
PMM2 (UniProt O15305)	-0.025	0.062	0.006	-0.031	-0.183	0.022	0.018	-0.02	-0.006	0.058	-0.054	-0.014	-0.01	0.011	0.009	0.071	0.016	0.034	-0.088	-0.113
POLD3 (UniProt Q15054)	-0.035	-0.131	-0.229	0.137	0.01	-0.225	0.018	0.042	0.082	-0.047	0.002	-0.176	0.123	-0.029	0.002	-0.05	0.066	0.1	0.098	0.004
PSMA3 (UniProt P25788)	0.012	0.038	-0.043	-0.006	0.014	0.048	-0.001	0.02	0.034	0	0.015	0.034	0.044	0.019	-0.04	-0.079	-0.025	-0.003	0.062	-0.053
PRIM1 (UniProt P49642)	-0.109	-0.111	-0.007	0.042	0.116	-0.107	0.084	0.051	0.153	-0.082	0.04	0.001	0.073	-0.06	0.052	-0.012	0.011	-0.053	0.007	0.021
PRKCQ (UniProt Q04759)	-0.034	-0.903 (active)	-0.185	0.017	-0.047	-0.03	0.003	0.002	0.043	-0.025	-0.044	-0.027	0.052	-0.003	-0.018	-0.206	0.021	-0.008	0.041	-0.053
PSMD3 (UniProt O43242)	-0.06	-0.015	0.022	0.016	0.007	0.083	0.037	0.051	0.031	0.003	-0.058	0.061	0.021	0.003	-0.075	-0.089	-0.035	-0.011	0.061	-0.023
PTMA (UniProt P06454)	0.016	-0.026	-0.034	0.098	-0.07	-0.108	0.02	0.01	-0.05	-0.059	0.118	-0.093	-0.054	-0.045	-0.596 (active)	-0.049	0.029	0.043	-0.016	0.001
PELO (UniProt Q9BRX2)	-0.079	-0.218	-0.066	0.121	-0.122	-0.058	0.299	0.148	0.137	0.061	0.001	0.128	0.158	-0.024	0.489	0.053	0.009	0.001	-0.06	-0.111
PEX13 (UniProt Q92968)	-0.067	-0.083	0.022	0.061	-0.061	-0.011	-0.058	0.008	0.047	-0.087	0.028	-0.072	-0.129	-0.019	-0.037	-0.318 (active)	-0.045	0.115	-0.013	0.009
PTGFRN (UniProt Q9P2B2)	0.029	0.082	-0.029	0	-0.092	-0.049	-0.024	0.056	-0.004	0.053	0.006	0.129	-0.021	0.073	0.01	0.139	0.025	0.124	0.036	0.122
PNPLA2 (UniProt Q96AD5)	0.015	-0.028	-0.058	-0.034	-0.039	0	-0.06	0.154	-0.012	-0.056	-0.089	-0.134	0.002	-0.082	0.014	-0.077	-0.048	0.029	-0.032	0.02
PCNT (UniProt O95613)	-0.06	0.115	0.067	-0.069	-0.098	0.154	-0.116	0.019	0.037	0.091	-0.228	0.006	-0.001	0.075	0.02	0.055	0.085	0.257	-0.174	0.285
PHKA2 (UniProt P46019)	0.032	-0.085	-0.088	-0.021	0.135	0.012	-0.063	-0.009	-0.022	-0.03	-0.17	-0.055	0.022	-0.104	-0.067	0.064	-0.006	0.025	-0.037	0.078
PDE12 (UniProt Q6L8Q7)	0.014	0.018	-0.098	0.01	0.028	-0.04	-0.005	0.023	-0.019	0.007	0.359 (active)	-0.052	0.044	-0.052	-0.051	0.014	-0.01	-0.003	-0.007	0.074
PSME4 (UniProt Q14997)	-0.006	-0.035	-0.051	0.025	-0.027	0.037	-0.023	0.067	0.066	-0.029	-0.023	-0.091	0.005	-0.123	-0.045	-0.03	-0.071	0.037	0.044	-0.045
PPT1 (UniProt P50897)	-0.007	0.029	0.005	-0.038	0.024	0.024	0.047	-0.019	-0.023	-0.002	0.021	-0.241 (active)	-0.043	0.005	-0.041	-0.041	-0.03	0.074	-0.038	0.052
